This is a sample that favours compounds with a hit; in the whole collection about 2.7% have one here.
TrxR1 inh – blocks rat thioredoxin reductase 1; O89049; recombinant rTrxR1, NADPH fluorescence consumption, selenite substrate; Potency, µM (top dose mostly 114 µM), for inactives: top-dose activity change, negative = inhibition, usual class: inhibitors; actives 1% (n = 390,000); also: % is scaled to controls: 0 for no effect and ±100 for the full control effect; nearly all actives have a fitted effect of over 65% in size
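Rat TrxR1 (90 nM in the dispensed reagent) was pre-reduced with 400 uM NADPH for 5 min at room temperature, then incubated with compound for 15 min. After 400 uM selenite was added, NADPH fluorescence (Ex 340/Em 450 nm) was followed for 8 min.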
GLP-1R inv ag – inverse agonists of human GLP-1 receptor. actives 1.6% (n = 410,000). HEK293 GLP-1R CRE-luciferase, luminescence, 24 h; GLP-1R form is constitutively active. P43220. AID 624417. Potency, µM (doses to about 38.3 µM), without a hit: top-dose activity change, negative = inhibition, most hits filed as inhibitors; also: % is scaled to controls: 0 for no effect and ±100 for the full control effect; nearly all actives have a fitted effect of over 55% in size
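Stable HEK293 clone (constitutively active GLP-1R + cAMP-response luciferase); 200 cells/uL plated, 12 h pre-culture, compound 24 hr, 37 deg C/5% CO2; detection reagent 12 min RT; luminescence.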
TrxR1 substrate – substrates of rat thioredoxin reductase 1; O89049; purified TrxR1 substrate turnover, NADPH consumption readout; Potency, µM (series often up to 114 µM), without a hit: at the top dose activity change, negative = substrate turnover; actives 0.01% (n = 390,000); also: % is scaled to controls: 0 for no effect and ±100 for the full control effect; nearly all actives have a fitted effect of over 50% in size
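Rat TrxR1, dispensed at 90 nM, was prereduced with 400 uM NADPH (final) for 5 min at ~22 deg C, then incubated with compound 15 min before 400 uM selenite. A first-read NADPH fluorescence drop versus no-compound background flagged substrates.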
IDH1 R132H inh – blocks human mutant IDH1 R132H enzyme; Potency, µM (top dose mostly 76.6 µM), for the others: at the highest dose activity change, negative = inhibition, most hits filed as inhibitors; O75874; IDH1-R132H enzyme, NADPH consumption, diaphorase/resazurin fluorescence; actives 0.093% (n = 390,000); AID 602179; also: % is scaled to controls: 0 for no effect and ±100 for the full control effect; nearly all actives have a fitted effect of over 65% in size
Target sequence (O75874 whole entry R132H, stated change not applied): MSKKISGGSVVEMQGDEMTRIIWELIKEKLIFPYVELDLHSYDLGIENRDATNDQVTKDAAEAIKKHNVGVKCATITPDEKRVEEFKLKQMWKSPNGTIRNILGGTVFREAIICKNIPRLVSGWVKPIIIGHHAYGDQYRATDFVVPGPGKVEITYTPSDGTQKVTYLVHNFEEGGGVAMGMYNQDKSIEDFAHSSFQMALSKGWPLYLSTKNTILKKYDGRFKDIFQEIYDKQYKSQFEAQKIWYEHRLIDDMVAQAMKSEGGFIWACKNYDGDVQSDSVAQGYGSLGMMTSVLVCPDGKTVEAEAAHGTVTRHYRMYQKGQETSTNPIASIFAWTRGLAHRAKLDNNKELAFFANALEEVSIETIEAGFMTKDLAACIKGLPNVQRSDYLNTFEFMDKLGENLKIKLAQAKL
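IDH1-R132H (0.5 ug/mL) preincubated 30 min with compound, then NADPH (0.016 mM) and alpha-KG (2 mM) added; 80 min at RT, pH 7.5. Remaining NADPH coupled via diaphorase/resazurin to fluorescence (540/590 nm); concentration-response curves normalized to no-enzyme control.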
GLP-1R agonist – GLP-1 receptor (human) agonism | AID 624172 | actives 0.007% (n = 380,000) | P43220 | Potency, µM (highest dose often 45.6 µM), without a hit: at the top dose activation, hits mostly activators | HEK293 GLP-1R CRE-luciferase, luminescence, 4-6 h; cells express a hypersensitive GLP-1R form; also: % of control where 0% means no effect
GLP1R cytotox – cytotoxicity in counter-screen for GLP-1R inverse agonists. Potency, µM (titrated, usually from 38.3 µM), for the others: at the highest dose activity change, negative = inhibition, usual class: inhibitors. HEK293 cAMP-luciferase reporter cells, luminescence, 24 h. actives 0.13% (n = 410,000). AID 624418;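 also: loss of luciferase light is scored as toxicity; % is scaled to controls: 0 for no effect and ±100 for the full control effect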
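Quantitative HTS format, 1536 wells, 200 cells/uL seeded. Compounds: 23 nL, 24 h, 37 °C. Detection: luciferase reagent, luminescence at 12 min RT; decreased signal taken as cytotoxic.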
Numbers without * were called inactive; i = inactive; ? = inconclusive; nt = no result shown; [ ] = another dose, or the depositor's remark. Calls follow the shape of the dose curve; as a rule, active = well fitted curve in the direction sought with a large enough effect; inconclusive = small, poorly fitted or top-dose-only effect, or another doubt; inactive = no such curve, though single readings can be large; an effect the other way counts as inactive or inconclusive. Potency is read from the fitted curve at half-maximal effect.

SMILES	TrxR1 inh	GLP-1R inv ag	TrxR1 substrate	IDH1 R132H inh	GLP-1R agonist	GLP1R cytotox
Cc1ccc(C)c(C(=O)C[n+]2cccc(Br)c2)c1	-34%	nt	-7%	nt	nt	nt
O=C1CCN(Cc2nc(-c3ccc(Cl)cc3)no2)CCN1	-7%	4.5µM*	-1%	-3%	0%	-1%
CCN(CC)S(=O)(=O)c1cccc(NC(=O)CCNC(=O)NC23CC4CC(CC(C4)C2)C3)c1	2%	10µM*	-9%	5%	3%	11%
O=C(c1cc(COc2ccc(F)cc2Cl)on1)N1CCN(C2CCCCC2)C(=O)C1	10%	10µM*	-1%	3%	11%	-11%
C=C1CN(C(C(=O)OC)C(C)C)S(=O)(=O)c2ccc(F)cc21 (configuration not stated)	-20%	nt	-5%	nt	nt	nt
Cc1nn(C(=O)c2ccc(Cl)cc2)c(C)c1S(=O)(=O)N1CCCCCC1	-5%[57.1 µM]	6%	-1%[57.1 µM]	-13%	-4%	2%
CC(=O)Nc1ccc(NS(=O)(=O)c2c(C(=O)N3CCC(C)CC3)c(C)n(C)c2C)cc1	4%[57.1 µM]	14%	-1%[57.1 µM]	-17%	nt	-16%
O=c1oc2c(CN3CCOCC3)c(O)ccc2c2c1CCCC2	?	26%	i	17%	7%	148%
COc1cccc(NC(=O)COc2ccccc2C(=O)Nc2ccccc2)c1	0%	nt	-7%	nt	nt	nt
CCOC(=O)c1c(C)sc2c1N(C(=O)CCl)c1cc(Cl)ccc1S2	5µM*	-19%	-2%	-10%	-20%	?
COc1ccc([C@H]2N[C@]3(CCCN(Cc4ccc(C(F)(F)F)cc4)C3=O)[C@H]3C(=O)N(Cc4ccccc4)C(=O)[C@@H]23)cc1	nt	?	nt	-2%	-2%	-20%
COc1ccccc1N1CCN(C(=O)c2ccc3c(c2)CCN3S(=O)(=O)c2ccccc2)CC1	-9%	7.9µM*	-11%	1%	5%	-9%
COc1ccccc1C(=O)Nc1nnc(-c2ccc3c(c2)CCCC3)o1	21%	?	4%	9%	-3%	11µM*
O=C1CN(C(=O)c2ccccc2)C(c2ccccc2)c2cc(F)ccc2N1 (configuration not stated)	18%	-20%	-3%	-4%	12%	-9%
S=C(CSc1ccccc1)Nc1cccc2ccccc12	nt	6.3µM*	nt	9%	-1%	?
COc1ccc(Br)cc1CNC(=O)C1CCN(c2nnc(-n3cccc3CNc3ccc(C)cc3)s2)CC1	-19%	?	4%	nt	nt	1%
CCCC(=O)Oc1c(S(=O)(=O)c2ccc(C)cc2)c(C)nn1C(C)(C)C	-10%	5.6µM*	-7%	3%	-2%	?
CCn1c(SCC(=O)Nc2nccs2)nnc1-c1ccc(S(=O)(=O)N2CCCCCC2)cc1	1%[57.1 µM]	-9%	12%[57.1 µM]	-2%	-6%	-16%
COc1ccc(S(=O)(=O)N(CC(=O)N2CCN(c3ccccc3OC)CC2)c2ccccc2)cc1	-6%	10µM*	-3%	7%	-3%	-10%
CCc1ccc(NC(=O)c2nc(SCc3ccccc3F)ncc2Cl)cc1	7%	nt	1%	nt	nt	nt
COc1ccccc1-c1nc(-c2ccccn2)no1	-6%	3.5µM*	5%	12%	-23%	-1%
Cc1ccc(NC(=O)Cn2c(=O)n(-c3ccc(C)cc3)c(=O)c3c2cnn3C)cc1	19%	14%	8%[2.29 µM]	-11%	nt	-7%
O=C(CSc1ccc(-c2ccco2)nn1)N1CCCCC1	-66%	-10%[7.66 µM]	7%[57.1 µM]	5%	0%	1%[7.66 µM]
COc1ccc(Nc2ncc3c(n2)CCN(Cc2ccc(Br)s2)C3)c(OC)c1	14%[57.1 µM]	-10%	-1%[57.1 µM]	-8%	nt	86%
COc1ccc(N2CCN(C(=O)CN(c3ccccc3)S(=O)(=O)c3ccc(OC)cc3)CC2)cc1	3%	0%	-4%	1%	-11%	1%
SMILES	TrxR1 inh	GLP-1R inv ag	TrxR1 substrate	IDH1 R132H inh	GLP-1R agonist	GLP1R cytotox
Cc1ccc(O)c(-c2cc(-c3ccccc3C)[nH]n2)c1	-9%	5.6µM*	-10%	3%	0%	?
CCCCCCC(=O)NC(Nc1ccc(S(N)(=O)=O)cc1)C(Cl)(Cl)Cl (configuration not stated)	11%	8.9µM*	-1%	-1%	-11%	-14%
COc1ccc(NC(=O)Cn2c(=O)n(CCCC(=O)NCCc3ccc(C)cc3)c(=O)c3ccccc32)cc1Cl	8%	0%	0%	-5%	1%	1%
Cn1c(/C=C/c2ccc(Br)cc2)c([N+](=O)[O-])c(=O)n(C)c1=O	-2%[57.1 µM]	4.5µM*	-1%[57.1 µM]	0%	0%	?
Cc1cccc(-n2cc(CN3CCN(Cc4nccn4C)CC3)c(-c3cccc(F)c3)n2)c1	13%	4.5µM*	4%	-5%	14%	?
CCOC(=O)C1CCCN(C(=S)Nc2ccc(F)cc2)C1 (configuration not stated)	6%[57.1 µM]	6%	4%[57.1 µM]	3%	1%	2%
CCCc1cc(=O)oc2c3c(ccc12)OCN(Cc1ccccc1OC)C3	22µM*	-21%	i	4%	-5%	120%
C/C(=C(\CCO)SSCC1CCCO1)N(C=O)Cc1cnc(C)nc1N (configuration not stated)	nt	nt	nt	nt	-1%	nt
CCCCNS(=O)(=O)c1ccc(NC(=O)C(Sc2ccccc2)c2ccccc2)cc1 (configuration not stated)	-5%	4.5µM*	-14%	1%	-5%	-12%
COc1ccc(Nc2c3c(nc4ccc(NC(=O)/C=C/c5cccc(OC)c5OC)cc24)CCCC3)cc1OC	13%	?	-5%	-14%	nt	?
N#CC1c2ccccc2-c2ccccc2N1C(=O)c1ccccc1 (configuration not stated)	nt	7.1µM*	nt	-2%	17%	-23%
CCOc1ccc(NC(=O)C2C3CCC4C(CCC32)C4(Cl)Cl)cc1 (configuration not stated)	-6%	7.1µM*	-2%	5%	-4%	-23%
O=S(=O)(NCCSc1ccccc1)c1ccc(F)cc1	-5%	10µM*	-11%	8%	13%	19%
O=C(Nc1cccc(F)c1)/C(=C\c1cccnc1)NC(=O)c1ccco1	7%[57.1 µM]	26%	8%[57.1 µM]	8%	2%	-9%
O=C1C2C(C(=O)N1/N=C/c1ccc([N+](=O)[O-])o1)C1C=CC2C12CC2 (configuration not stated)	56µM*	32%	-12%	7%	-1%	-33%
